# Compounds without any hit were thinned out: in the full panel of roughly 83,000, 20% have a hit.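 Cells were grown in 96-well plates and exposed to the test compound at a single concentration for 48 hours; results are reported as percent growth, with values below 10 considered active.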 Values without a mark were called inactive. Calls of active or inactive are those of the source.
# What was measured:
# Experiment in all cases: NCI-60 one-dose screen, 48 h (100 = growth as untreated, 0 = no growth, -100 = all killed)
# Details in all cases: 10 µM unless noted
# HCT-15 colon = tested on: HCT-15 colon
# HT29 colon = tested on: HT29 colon
# SNB-75 CNS = tested on: SNB-75 CNS
# SNB-19 CNS = tested on: SNB-19 CNS
# U251 CNS = tested on: U251 CNS
# PC-3 prostate = tested on: PC-3 prostate
# SK-MEL-5 melanoma = tested on: SK-MEL-5 melanoma
# UACC-62 melanoma = tested on: UACC-62 melanoma
# LOX IMVI melanoma = tested on: LOX IMVI melanoma
# SK-MEL-28 melanoma = tested on: SK-MEL-28 melanoma
Structure (SMILES),growth (HCT-15 colon),growth (HT29 colon),growth (SNB-75 CNS),growth (SNB-19 CNS),growth (U251 CNS),growth (PC-3 prostate),growth (SK-MEL-5 melanoma),growth (UACC-62 melanoma),growth (LOX IMVI melanoma),growth (SK-MEL-28 melanoma)
COc1ccc2[nH]c(O)c(N=Nc3nc(-c4ccc(Cl)cc4)cs3)c2c1,-53.3% (active),-18.4% (active),-66.9% (active),24.1%,-75.6% (active),-10.5% (active),8.45% (active),-32.3% (active),-54.9% (active),-24.2% (active)
O=C1NC(=NC23CC4CC(CC(C4)C2)C3)N/C1=C\c1ccc2ncccc2c1,-12% (active),1.49% (active),-66.3% (active),5.85% (active),-63.7% (active),-48.1% (active),-9.19% (active),23.6%,-76.9% (active),-3.01% (active)
NS(=O)(=O)c1ccc(Nc2nc(SCC(=O)c3ccc(F)cc3)nc3ccccc23)cc1,24.9%,63.3%,43.5%,54.8%,47.2%,43.1%,18.6%,26.4%,20.7%,55.6%
O=C(CSc1nc2ccccc2c(=O)[nH]1)Nc1ccccc1C(=O)O,86.6%,124%,139%,95.7%,101%,110%,94.9%,84.8%,84.8%,93.7%
CN1CCN(C(=O)Oc2cc3c(c4ccccc24)[C@H](CCl)CN3C(=O)c2cc3cc(OCCCN4CCC4)ccc3[nH]2)[C@H]2CSSC[C@H]21,-1.96% (active),-1.25% (active),-77.2% (active),-15% (active),6.86% (active),-8.67% (active),-21.2% (active),-81.9% (active),-23.9% (active),-51.1% (active)
Cc1cc(Cl)ccc1NC(=O)Nc1ccc(-c2ccc3c(c2)NC(=O)/C3=C\c2ccc[nH]2)cc1,92.6%,109%,99.4%,94.5%,103%,104%,106%,98.5%,101%,114%
Cn1cc(-c2cc3nc(-c4c[nH]c5ccccc45)cc(N)n3n2)c2ccccc21,-73% (active),-65.3% (active),91.6%,18.6%,-91.1% (active),-69.7% (active),8.15% (active),-88.5% (active),-77.8% (active),-97.8% (active)
N#Cc1c(NC(=O)N2CCOCC2)n(-c2ccc(OC(F)(F)F)cc2)c2cc(F)ccc12,95.5%,90%,140%,117%,98.8%,83.9%,82.4%,73.2%,102%,89.5%
Oc1cncc(-c2ccc3ncnc(N4CCc5cc(F)c(Cl)cc54)c3c2)c1,66.3%,57.8%,25.6%,38.6%,39.1%,57.4%,78.5%,71.8%,38.8%,77.6%
C[C@@H]1[C@H]2C[C@@H](C[C@H]1NCc1nc3ccccc3n1C1CCCCCC1)C2(C)C,27.3%,51.4%,82%,59.3%,67.2%,37.1%,4.99% (active),47.9%,44%,77.5%
Cc1ccc(N=Nc2c(N)nn3c(-c4cc5ccccc5oc4=O)ccnc23)cc1,40.6%,30.2%,93.7%,32.2%,43%,54.6%,42.4%,82.3%,36%,44.7%
COc1ccc(/C=C/C(=O)c2ccc(OC)c(S(N)(=O)=O)c2)c(C(F)(F)F)c1,-52% (active),6.34% (active),37.6%,-28.6% (active),-64.7% (active),–,18.9%,30.6%,-93% (active),35.5%
COc1sc(/C=N/NC(=O)c2[nH]c3ccc(Br)cc3c2-c2ccccc2)cc1Br,7.77% (active),-26.9% (active),57.1%,14.7%,-11.2% (active),–,-53.5% (active),17%,-23.4% (active),18.2%
O=C(N/N=C/c1ccc(-c2cccc([N+](=O)[O-])c2)s1)c1[nH]c2ccc(Br)cc2c1-c1ccccc1,84.9%,109%,86.8%,56.1%,73.4%,85.7%,93.8%,70.5%,85.8%,87.6%
CC[C@]12C=CCN3CC[C@]4(C(=C(C(=O)OC)C1)Nc1cc(OC)c([C@@H]5[C@H]6O[C@H]6[C@@]6(CC)CC(C(=O)OC)=C7Nc8cc(OC)ccc8[C@@]78CCN5[C@@H]68)cc14)[C@@H]32,24.8%,58.9%,50%,58.2%,48.4%,18.7%,27.9%,42.9%,15.5%,82.5%
Cc1oc(-c2ccccc2)nc1CN[C@@H]1C[C@@H]2C[C@H]([C@H]1C)C2(C)C,18.8%,7.34% (active),79.2%,37.6%,41.2%,–,-94.1% (active),-32.6% (active),-95.5% (active),2.07% (active)
COc1ccc(N=Nc2c(N)nn3c(-c4ccc(F)cc4)ccnc23)cc1,54%,58.6%,110%,97.1%,69.8%,82.2%,91.1%,71.3%,86.8%,63.1%
C=CCSc1nnc(-c2ccc(-c3nc4ccccc4[nH]3)cc2)o1,51.3%,69.5%,74%,79.7%,84%,–,50.6%,73.9%,73.9%,85.6%
O=C(NNC(=O)c1ccc(OCc2nc3ccc(Cl)cc3[nH]2)cc1)Nc1ccc(Cl)c(C(F)(F)F)c1,97.6%,68.2%,59.8%,61.1%,30.7%,–,70.4%,61.4%,48.2%,52.8%
c1ccc(CSc2nnc(-c3ccc4nc(-c5ccccc5)[nH]c4c3)o2)cc1,12.7%,42.5%,-51.4% (active),16.3%,4.61% (active),26.6%,29.4%,5.19% (active),-43.6% (active),-4.76% (active)
COc1cc(CNC(=O)C[C@H](C)CCC=C(C)C)ccc1OCc1cn(-c2ccccc2F)nn1,82.8%,97.4%,10.6%,55.7%,61.6%,–,70.8%,69.5%,76.7%,94.9%
COc1ccc(-c2cc(-c3ccccc3)c(C#N)c(=O)[nH]2)cc1S(N)(=O)=O,106%,105%,89.4%,92.3%,98.5%,–,104%,110%,94.5%,107%
CC1CCc2c(sc3nc(SCC(=O)c4cccc(Br)c4)n(-c4ccccc4)c(=O)c23)C1 (centres undefined),41%,21.6%,54.9%,64.8%,-25.5% (active),–,66%,89.8%,45.2%,73.5%
O=C(NNC(=S)NCCc1ccccc1)c1ccc(OCc2nc3ccc(Cl)cc3[nH]2)cc1,66.9%,100%,128%,75.6%,88.2%,–,41.6%,63.3%,80.4%,101%
O=C1Nc2cc(-c3ccc(NS(=O)(=O)c4ccc(F)c(Cl)c4)cc3)ccc2/C1=C/c1ccc[nH]1,14%,-18.4% (active),62.7%,46.6%,2.34% (active),30.2%,58.8%,32.9%,0.97% (active),41.4%
O=C(Cc1c(-c2ccccc2[N+](=O)[O-])n(-c2ncnc3c2c(-c2ccccc2)c(-c2ccccc2)n3Cc2ccccc2)[nH]c1=O)c1ccc(Cl)c(Cl)c1,46.9%,18.4%,14%,16.8%,28.1%,–,-45.3% (active),-9.59% (active),14.9%,27.8%
CC(C)(C)C(=O)c1c2c(c3ccc4c5ccccc5ccc4n13)C(=O)c1ccccc1C2=O,81.7%,111%,122%,88.7%,98.5%,–,78.8%,97.2%,73.2%,105%

# Reference: PubChem BioAssay (NCI)
